Hit rate of the full screen: of about 4,100 compounds, about 1,600 (39%) were called active. Another 25% or so got no clear call; they are omitted. The list shows a part of the results. Unmarked numbers belong to inactive results. The call rests on the fitted dose curve; in most records, active means well fitted inhibition curve with a large enough effect; inconclusive means small, poorly fitted or top-dose-only effect; inactive means no such curve, though single readings can be large or run the other way.
Assay: qHTS Validation assay for Inhibitors of Plasmodium falciparum Dd2 growth in vitro; further: nearly all actives have a fitted effect of over 70% in size
Conditions: P. falciparum Dd2 in RBCs, SYBR Green growth, 72 h; series mostly up to 28.7 µM; activity change, negative = inhibition: at the top concentration
Outline: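 P. falciparum Dd2-infected red blood cells (2.5% hematocrit, 0.3% parasitemia) grown 72 h at 37 °C under 5% O2 with compounds in a titration, 29 uM to 0.5 nM final. Growth read as SYBR Green-1 fluorescence after ~16 h lysis; artesunate 300 nM as positive control.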
On the % scale 0 is the no-effect control and ±100 the full control effect; potency means the concentration at half of the fitted maximal effect.

Structure (SMILES) | activity change, negative = inhibition | Potency
COc1ccc2cc1Nc1ccc(cc1)C[C@H](NCc1ccc(C)o1)C(=O)N(C)[C@@H](C(=O)NCc1ccccc1)C2 | – | 5.31 µM (active)
COc1cccc([S+](=O)([O-])N2CCC3(COc4ccccc4C(=O)N3)C2)c1 (stereo unspecified) | 5.79% | –
NS(=O)(=O)c1ccc(N/N=C/c2cn(-c3ccccc3)nc2-c2cccs2)cc1 | – | 0.335 µM (active)
Cc1cccc(CSc2nn3c(=O)c(C)nnc3s2)c1 | -11% | –
CCOc1cc(C(=O)N2CCc3c([nH]c4ccccc34)C2c2ccccc2)cc(OCC)c1OCC (stereo unspecified) | – | 7.5 µM (active)
Cc1cc(Nc2cc(Cl)cc(Cl)c2)nc(N)n1 | – | 6.68 µM (active)
CCOc1ccc(CC(=O)N2CCC[C@H]2c2nc(-c3ccc(C)cc3)no2)cc1 | 22.8% | –
COc1ccc(C(=O)NCc2nnc3ccc(-c4ccc(Cl)cc4)nn23)cc1F | 1.75% | –
COc1ccc(CNC(=O)CC[C@@H]2CNC(=O)[C@@H]3C[C@H](NCc4ccccc4)CN23)cc1 | 41% | –
CCOCCCn1c(SCC(=O)NCCCOC)nc2c(sc3ccccc32)c1=O | 59% | –
CCc1nc2c(c(-c3ccc(O)cc3)n1)CCN(Cc1ccc(OC(F)(F)F)cc1)CC2 | – | 1.5 µM (active)
CC(=O)N1CCCN(C(=O)c2c[nH]c3ncccc23)CC1 | 39.5% [at 43.1 µM] | –
COc1ccc(C(=O)NCc2nc(-c3cccc(C)c3)no2)cc1OC | 18% | –
O=c1cc(Nc2ccc3c(c2)OCCO3)[nH]c(=O)n1C1CCCCC1 | -0.988% | –
CC(C)CC(NC(=O)C(NC(=O)OC(C)(C)C)C(C)C)C(=O)NC(CCC(=O)OCc1ccccc1)C(N)=O (stereo unspecified) | – | 8.41 µM (active)
CC(C)COC(=O)/C(C#N)=C\c1ccc(-c2ccccc2Cl)o1 | 21.3% | –
O=S(=O)(c1ccccc1)c1nnn2c1nc(NC1CCN(Cc3ccccc3)CC1)c1cc(Cl)ccc12 | – | 2.99 µM (active)
CCS(=O)(=O)N1CC(F)(F)C[C@H]1c1nc(CCOC)no1 | 13.7% | –
CNC(=O)[C@@H]1C[C@H](Oc2ccccc2)CN1C(=O)c1cc2ccccc2[nH]1 | 5.84% | –
COc1cc(OC)cc(C(=O)Oc2c(CN3CCOCC3)cc(Cl)c3cccnc23)c1 | 2.5% | –
CN1CCC2(C1)CN(Cc1ccccc1)c1ccc(C(=O)Nc3ccc(F)cc3)cc12 (stereo unspecified) | – | 19.3 µM (active)
CCOC(=O)c1[nH]c(C)c(CCC(=O)N2CCN(c3cc(C)ccc3C)CC2)c1C | – | 1.33 µM (active)
COCCOc1cc(-c2noc([C@@H]3CCCN3CC3CC3)n2)ccn1 | – | 15.3 µM (active)
COc1cc(O)c(C(CCN2CCN(c3ccccc3)CC2)c2ccc(N(C)C)cc2)c(OC)c1 (stereo unspecified) | – | 0.596 µM (active)
COc1cccc(-c2noc(CCCc3nc(-c4cccnn4)no3)n2)c1 | 48.1% | –
CC(C)CCN1CCC2(CC1)CC(=O)N(c1ccccc1)c1ccccc1O2 | -9.65% | –

Structure (SMILES) | activity change, negative = inhibition | Potency
CCCCn1c2ccccc2c2nnc(SCC(=O)Nc3ccc(NC(C)=O)cc3)nc21 | 9.73% | –
CCOC(=O)c1c[nH]c2c(C)cc(C)cc2c1=O | – | 4.22 µM (active)
COc1cc2nc(Nc3ccc(C)c(Cl)c3)nc(N)c2cc1OC | – | 2.11 µM (active)
O=C(CCC1CCCN(Cc2cccn2-c2cccnc2)C1)Nc1ccccc1F (stereo unspecified) | – | 6.68 µM (active)
CNC(=O)[C@@H]1C[C@@H](n2cc(CN(C)C(=O)c3cc(F)ccc3Cl)nn2)CN1 | 1.69% | –
CCOc1ccc(NC(=O)c2ccc3c(c2)N(C)C2CCCN2C3=O)cc1 (stereo unspecified) | 0% | –
Cc1ccc2[nH]c(C(=O)Nc3ccc(F)cc3)cc2c1 | 33.2% | –
CCN(C(=O)c1cc2cc(Br)cc(OC)c2oc1=O)c1ccccc1 | 4.88% | –
c1ccc(Cn2c(Sc3nnnn3-c3ccccc3)nnc2-c2ccccc2)cc1 | – | 7.5 µM (active)
COc1ccc(CCNC(=O)c2cc(C(=O)c3cc(Cl)ccc3O)cn(CCc3ccc(OC)cc3)c2=O)cc1 | – | 3.76 µM (active)
Cc1nn2c(c1-c1ccccc1-c1ccccc1)N(Cc1ccc(O)cc1)CCC2 | – | 0.485 µM (active)
CCOc1ccccc1NC(=O)C1CCN(S(=O)(=O)c2c(C)noc2/C=C/c2ccco2)CC1 | – | 15 µM (active)
Cc1cccc(OCCSc2nc3ccc(NC(=O)c4cccs4)cc3s2)c1 | – | 9.44 µM (active)
O=C(c1cc(F)ccc1F)N1CC(c2nnc(-c3ccncc3)o2)C2(CCOCC2)C1 (stereo unspecified) | 59.8% | –
O=C(Nc1ccc(-c2csc(Nc3ccccc3)n2)cc1)c1cc([N+](=O)[O-])cc(C(F)(F)F)c1 | – | 2.11 µM (active)
CN1C[C@@H](NC(=O)CC(C)(C)C)C[C@H]1c1nc(-c2ccc(OC(F)(F)F)cc2)no1 | 0% [at 43.1 µM] | –
Cc1ccc(C(=O)Nc2cccc(NC(=O)c3ccc(C)c([N+](=O)[O-])c3)n2)cc1[N+](=O)[O-] | – | 15 µM (active)
CC(=O)Nc1ccc(CN2C(=O)OC3(CCN(C(=O)C4CCC4)CC3)C2(C)c2ccccc2)cc1 (stereo unspecified) | -21.2% | –
COC(=O)[C@H]1[C@H]2C[C@@H]3c4[nH]c5cc(OC)ccc5c4CCN3C[C@H]2C[C@@H](OC(=O)/C=C/c2cc(OC)c(OC)c(OC)c2)[C@@H]1OC | – | 5.31 µM (active)
CCOC(=O)c1c(C)oc2c1C(=O)c1ccccc1C2=O | – | 0.422 µM (active)
O=C1C2=C(Nc3ccccc3SC2c2c(F)cccc2Cl)c2ccccc21 (stereo unspecified) | – | 9.44 µM (active)
COc1ccc(S(=O)(=O)N2CCC3(CC2)OCCN3S(=O)(=O)c2c(C)cc(C)cc2C)cc1 | – | 2.66 µM (active)
CCC(C)c1ccc(N(C(=O)c2ccco2)C(C(=O)NC2CCCC2)c2cccnc2)cc1 (stereo unspecified) | – | 6.68 µM (active)
COc1cc2c(C(=O)N3CCN(c4cc(Cl)ccc4C)CC3)cn(CC(C)C)c(=O)c2cc1OC | – | 15 µM (active)
O=C(c1ccccc1-c1ncc[nH]1)N1CC[C@@H](c2ccc3c(c2)OCO3)[C@H](O)C1 | 12.5% | –

Reference: PubChem BioAssay AID1347416 (National Center for Advancing Translational Sciences (NCATS), 2020)
